Counter-ions that a name gives are not always drawn. ± gives the uncertainty stated by the source.
test system: THP-1; test: CD54 surface expression induction over DMSO control (% over DMSO); higher = stronger dendritic cell activation; details: exposure time: 24 h
Description: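 hCLAT-like CD54 and CD86 surface expression on THP1 cells after 24 h exposure at a single concentration (highest non-cytotoxic concentration, or 100-200 µM if not cytotoxic). Flow cytometry (iQue) was run on 5,000 live cells.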

Question: How did the “CD54 surface expression induction” value turn out when `ClC1=C(Cl)C(Cl)(Cl)C(Cl)=C1Cl` [Hexachlorocyclopentadiene] (200 µM) was run?
Answer: 47.8 ± 5.2

Question: For `CCC(C)(CC)c1cc(NC(=O)c2c(OC)cccc2OC)on1` [Isoxaben] (200 µM), which “CD54 surface expression induction” value is on record?
Answer: -4.09 ± 5.1

Question: How did the “CD54 surface expression induction” value turn out when `CN(C)c1ccc(N(C)C)cc1` [*N,N,N',N'-Tetramethyl-p-phenylenediamine] (200 µM) was run?
Answer: 91.8 ± 6

Question: `COP(=O)(OC)OC(Br)C(Cl)(Cl)Br` (stereo not given) [Naled] (100 µM) was tested. Which “CD54 surface expression induction” value did it give?
Answer: 3.64 ± 4.3

Question: How did the “CD54 surface expression induction” value turn out when `N#CCC#N` [Propanedinitrile] (199 µM) was run?
Answer: -2.75 ± 3

Question: `Fc1ccc(Oc2ccnc3cc(Cl)cc(Cl)c23)cc1` [Quinoxyfen] (200 µM) was tested. Which “CD54 surface expression induction” value did it give?
Answer: -12.7 ± 1

Question: `[OH-].c1cc[c]([Sn+]([c]2ccccc2)[c]2ccccc2)cc1` [Triphenyltin hydroxide] (10 µM) was tested. Which “CD54 surface expression induction” value did it give?
Answer: 54.7 ± 30

Question: For `OCc1ccco1` [Furfuryl alcohol] (201 µM), which “CD54 surface expression induction” value is on record?
Answer: 0.62 ± 1.6

Question: `CS/C(C)=N\OC(=O)N(C)SN(C)C(=O)O/N=C(\C)SC` [Thiodicarb] (10 µM) was tested. Which “CD54 surface expression induction” value did it give?
Answer: -6.62 ± 5

Question: `N#C/C=C/C#N` [Fumaronitrile] (10 µM) was tested. Which “CD54 surface expression induction” value did it give?
Answer: -10.2 ± 27

Question: `CCOCN(C(=O)CCl)c1c(C)cccc1CC` [Acetochlor] (10 µM) was tested. Which “CD54 surface expression induction” value did it give?
Answer: 104 ± 21

Question: `C[C@@H]1O[C@@H](O[C@H]2C[C@@H](O)[C@]3(CO)[C@H]4[C@H](O)C[C@]5(C)[C@@H](C6=CC(=O)OC6)CC[C@]5(O)[C@@H]4CC[C@]3(O)C2)[C@H](O)[C@H](O)[C@H]1O` [Ouabain] (10 µM) was tested. Which “CD54 surface expression induction” value did it give?
Answer: 21.9 ± 10

Question: With `CCOC(=O)NC(=S)Nc1ccccc1NC(=S)NC(=O)OCC` [Thiophanate] (100 µM) as the compound, how does the “CD54 surface expression induction” value read?
Answer: 18.5 ± 4.7

Question: For `Nc1ccc(Cl)cc1Cl` [2,4-Dichloroaniline] (200 µM), which “CD54 surface expression induction” value is on record?
Answer: -7.56 ± 1.5

Question: How did the “CD54 surface expression induction” value turn out when `Cc1cc(C2CC2)nc(Nc2ccccc2)n1` [Cyprodinil] (200 µM) was run?
Answer: 2.24 ± 3.2

Question: With `CN1C[C@H](C(=O)N[C@]2(C)O[C@@]3(O)[C@@H]4CCCN4C(=O)[C@H](Cc4ccccc4)N3C2=O)C=C2c3cccc4[nH]cc(c34)C[C@H]21` [Ergotamine D-tartrate*] (79 µM) as the compound, how does the “CD54 surface expression induction” value read?
Answer: 228 ± 28

Question: Which “CD54 surface expression induction” value does the source give for `Nc1cc(Cl)ccc1O` [2-Amino-4-chlorophenol] (200 µM) here?
Answer: 89.8 ± 6.4

Question: Which “CD54 surface expression induction” value does the source give for `CCOP(=S)(OCC)SC(CCl)N1C(=O)c2ccccc2C1=O` (stereo not given) [Dialifor] (100 µM) here?
Answer: -4.61 ± 27

Question: How did the “CD54 surface expression induction” value turn out when `O=C(CCl)c1ccccc1` [2-Chloroacetophenone] (100 µM) was run?
Answer: 24.1 ± 11

Question: `[CH3][Hg][Cl]` [Methyl mercuric (II) chloride] (10 µM) was tested. Which “CD54 surface expression induction” value did it give?
Answer: 36.6 ± 5.5

Question: How did the “CD54 surface expression induction” value turn out when `c1ccc2sc(SNC3CCCCC3)nc2c1` [N-Cyclohexyl-2-benzothiazolesulfenamide] (100 µM) was run?
Answer: -15.5 ± 5.8

Question: Which “CD54 surface expression induction” value does the source give for `COc1ccc2[nH]cc(CCN(C(C)C)C(C)C)c2c1` [5-Methoxy-N,N-diisopropyltryptamine hydrochloride] (224.7 µM) here?
Answer: -7.18 ± 11

Question: Which “CD54 surface expression induction” value does the source give for `CCNc1nc(NC(C)(C)C)nc(SC)n1` [Terbutryn] (100 µM) here?
Answer: 1.12 ± 1.2

Question: How did the “CD54 surface expression induction” value turn out when `C[C@]12CC[C@H](O)C[C@H]1CC[C@@H]1[C@@H]2C[C@@H](O)[C@]2(C)[C@@H](C3=CC(=O)OC3)CC[C@]12O` [Digoxigenin] (10 µM) was run?
Answer: 27.6 ± 4.9

Question: Which “CD54 surface expression induction” value does the source give for `CCCCOCN(C(=O)CCl)c1c(CC)cccc1CC` [Butachlor] (10 µM) here?
Answer: -3.73 ± 3.2

Question: Which “CD54 surface expression induction” value does the source give for `NCCc1ccc(O)cc1` [Tyramine] (100 µM) here?
Answer: -4.6 ± 1.1

Question: With `C=CC(=O)OCC(COC(=O)C=C)(COC(=O)C=C)COC(=O)C=C` [Pentaerythritol tetraacrylate] (10 µM) as the compound, how does the “CD54 surface expression induction” value read?
Answer: 1.03 ± 1.9

Question: For `CCCCNC(=O)OCC#CI` [Carbamic acid, butyl-, 3-iodo-2-propynyl ester] (10 µM), which “CD54 surface expression induction” value is on record?
Answer: -5.33 ± 4.1

Question: `CC(C)=CC1C(C(=O)OCc2coc(Cc3ccccc3)c2)C1(C)C` (stereo not given) [Resmethrin] (200 µM) was tested. Which “CD54 surface expression induction” value did it give?
Answer: 19.8 ± 10

Question: `c1ccc2c(c1)OCC(C1=NCCN1)O2` (stereo not given) [Idazoxan] (10 µM) was tested. Which “CD54 surface expression induction” value did it give?
Answer: -6.12 ± 5.1

Question: Which “CD54 surface expression induction” value does the source give for `CCOP(=S)(OCC)Oc1cnc2ccccc2n1` [Quinalphos] (200 µM) here?
Answer: -1.41 ± 9

Question: `O=C1OC(CCN2CCCCC2)OC1(c1ccccc1)c1ccccc1` (stereo not given) [Pipoxolan hydrochloride] (100 µM) was tested. Which “CD54 surface expression induction” value did it give?
Answer: 78.1 ± 22

Question: `CCC(C)(NC(=O)c1cc(Cl)c(C)c(Cl)c1)C(=O)CCl` (stereo not given) [Zoxamide] (10 µM) was tested. Which “CD54 surface expression induction” value did it give?
Answer: 10.1 ± 25

Question: How did the “CD54 surface expression induction” value turn out when `Cc1ccc2c(c1N)C(=O)c1ccccc1C2=O` [1-Amino-2-methylanthraquinone] (100 µM) was run?
Answer: 131 ± 21

Question: `CCOC(=O)CC(SP(=S)(OC)OC)C(=O)OCC` (stereo not given) [Malathion] (100 µM) was tested. Which “CD54 surface expression induction” value did it give?
Answer: 3.59 ± 5.1

Question: `CC(C)CC(C)Nc1ccc(Nc2ccccc2)cc1` (stereo not given) [N-(1,3-Dimethylbutyl)-N'-phenyl-p-phenylenediamine] (10 µM) was tested. Which “CD54 surface expression induction” value did it give?
Answer: 6.74 ± 24

Question: How did the “CD54 surface expression induction” value turn out when `CN(C)S(=O)(=O)N(SC(F)(Cl)Cl)c1ccccc1` [Dichlofluanid] (10 µM) was run?
Answer: 35.6 ± 3.1

Question: How did the “CD54 surface expression induction” value turn out when `O=C1C=CC(=O)c2ccccc21` (10 µM) was run?
Answer: 239 ± 45

Question: `O=[N+]([O-])c1ccc(Oc2ccc(C(F)(F)F)cc2[N+](=O)[O-])cc1` [Fluorodifen] (10 µM) was tested. Which “CD54 surface expression induction” value did it give?
Answer: -6.85 ± 4.5

Question: For `Nc1ccc(N)cc1` [1,4-Benzenediamine] (10 µM), which “CD54 surface expression induction” value is on record?
Answer: 30.8
